From PubChem BioAssay
Only a selection was taken, and hits are over-represented in it overall.
BL2 CD40 inh – inhibitors of CD40-induced NF-kB signaling, primary screen, BL2 cells, luciferase reporter, single point; inhibition, % at 10 µM; CD40L-induced, 4 h; actives 0.94% (n = 83,000); AID 1053188, 2014;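 active = mean inhibition of at least 50% with a set share of replicates also reaching that level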;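 also: 0% = neutral control wells and 100% = IKK inhibitor VII at 50 µM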
* = called active by the depositor; [ ] = remark or other dose.

SMILES	BL2 CD40 inh
O=C(O)[C@@H]1[C@@H](CO)[C@@H]2Cn3c(ccc(-c4ccccc4)c3=O)[C@H]1N2C(=O)C1CCCCC1	-2[25 µM]
CC(=O)OC1C(=O)OCC23CCC4(C)OC4C2OC2CC(OC(=O)C=CC=CC(=O)OCCC1C)C3(C)C21CO1 (stereo unspecified)	68*
O=C1Nc2cc(Cl)c(Cl)cc2N2CCNCC12 (stereo unspecified)	-27[25 µM]
O=C1CCC2(O)C3Cc4ccc(O)c5c4C2(CCN3CC2CC2)C1O5 (stereo unspecified)	-8[25 µM]
CC(=O)N1C[C@@H]2N[C@H](C1)C2c1ccccc1 (stereo partly specified)	-4
C[C@H](CO)N1C[C@H](C)[C@@H](CN(C)C(=O)Oc2ccccc2)OCc2ccccc2-c2c(n(C)c3ccccc23)C1=O	16
CC(C)NC(=O)N1C[C@@H]2N[C@H](C1)C2c1ccc(Br)cc1 (stereo partly specified)	8
O=C(Cc1cccnc1)N1CCCCN2[C@H](CO)[C@@H](c3ccc(C#CC4CCCC4)cc3)[C@@H]2C1	-9[25 µM]
O=C(Nc1cccc(Cl)c1)OC1CN2CCC1CC2 (stereo unspecified)	-51
O=C(O)[C@H]1[C@H](CO)[C@H]2Cn3c(ccc(-c4ccncc4)c3=O)[C@@H]1N2C(=O)C1CCCCC1	0
CCNC(=O)[C@H]1O[C@@H](n2cnc3c(N)ncnc32)[C@H](O)[C@@H]1O	3
COC(=O)[C@H]1[C@H](CO)[C@H]2Cn3c(ccc(-c4ccccc4F)c3=O)[C@@H]1N2C(C)=O	1[25 µM]
CC1CC(C)(O)CC(C(O)CC2CC(=O)NC(=O)C2)C1=O (stereo unspecified)	96*
OCC1OC(n2cnc3cc(Cl)c(Cl)cc32)C(O)C1O (stereo unspecified)	47*
C=CCN1[C@@H]2CN(C(C)=O)C[C@H]1C2c1ccccc1 (stereo partly specified)	-6
CC=Cc1ccc2n(c1=O)C[C@H]1[C@H](CO)[C@@H](C(=O)N(C)C)N[C@@H]21 (mixture of isomers)	4
CC(=O)N1C[C@@H]2C(c3ccccc3)[C@H](C1)N2C (stereo partly specified)	-1
Fc1ccc(CN2CC3NC(C2)C3c2ccc(Br)cc2)cc1 (stereo unspecified)	4
COC(=O)C12OCC34C(CC5C(C)=C(O)C(=O)CC5(C)C3C(O)C1O)OC(=O)C(OC(=O)/C=C(\C)C(C)C)C24 (stereo unspecified)	92*
C[C@@H]1O[C@@H](O[C@H]2C[C@@H](O)[C@]3(CO)[C@H]4[C@H](O)C[C@]5(C)[C@@H](C6COC(=O)C6)CC[C@]5(O)[C@@H]4CC[C@]3(O)C2)[C@H](O)[C@H](O)[C@H]1O (stereo partly specified)	67*
O=C(Cc1ccncc1)N1CCCCN2[C@H](CO)[C@H](c3ccc(C#Cc4ccccc4F)cc3)[C@H]2C1	-11[25 µM]
COC(=O)C=CC(=O)NC1CCC2(O)C3Cc4ccc(O)c5c4C2(CCN3CC2CC2)C1O5 (stereo unspecified)	5[25 µM]
N#Cc1c(Br)n(C2OC(CO)C(O)C2O)c2ncnc(N)c12 (stereo unspecified)	83*
CN1CCC2(c3cccc(O)c3)Cc3nc4ccccc4cc3CC2C1 (stereo unspecified)	3[25 µM]
O=C(Cc1cccnc1)N1CCCCN2[C@H](CO)[C@H](c3ccc(C#CC4CCCC4)cc3)[C@H]2C1	1[25 µM]
SMILES	BL2 CD40 inh
C#CCN1C(C)=C(C(=O)CCO)C(c2cccc(-n3oo3)c2)C(C(=O)OC)=C1C (stereo unspecified)	4[25 µM]
CCC(=O)N1[C@@H]2c3ccc(C4=CCCC4)c(=O)n3C[C@H]1[C@H](CO)[C@H]2C(=O)OC	9[25 µM]
CCCCC1C(=O)NC(=S)N(C)C1=O (stereo unspecified)	33*
C[C@H](CO)N1C[C@H](C)[C@H](CN(C)C(=O)Oc2ccccc2)OCc2ccccc2-c2c(n(C)c3ccccc23)C1=O	13
OC[C@H]1[C@@H]2c3ccccc3NC[C@@H]2N1Cc1cccnc1	0[25 µM]
O=C(Cc1cccnc1)N1CCCCN2[C@H](C1)[C@H](c1ccc(C#CC3CCCC3)cc1)[C@@H]2CO	1[25 µM]
O=C(O)[C@@H]1[C@@H](CO)[C@@H]2Cn3c(ccc(-c4ccc(F)cc4)c3=O)[C@H]1N2CC1CCCCC1	2[25 µM]
COC(=O)[C@@H]1[C@@H](CO)[C@@H]2Cn3c(ccc(-c4cccnc4)c3=O)[C@H]1N2S(=O)(=O)c1ccccc1C	2[25 µM]
CN(C(=O)Cc1ccccc1)C(CN1CCCC1)c1ccccc1 (stereo unspecified)	6[25 µM]
